# HSP90 inh – HSP90 inhibitors, primary screen, cell lysate, luminescence. Heat shock protein HSP 90 (rabbit reticulocyte lysate; luciferase refolding). Rabbit reticulocyte lysate, luciferase refolding luminescence, 3 h. inhibition, % at 5.6 µM. actives 0.91% (n = 290,000). AID 1789, 2009;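 active = inhibition above the screen-wide mean plus 3 SD, computed separately per campaign, cut at about 16% in these data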;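 also: 0% = DMSO wells and 100% = 60 µM geldanamycin wells; inhibitors lower the luminescence because luciferase stays unfolded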
# TWEAK-Fn14 inh – inhibitors of TWEAK-Fn14 signaling, primary screen, luciferase reporter cells, uHTS; TWEAK-stimulated Fn14 reporter cells, luciferase luminescence, 8 h; inhibition, % at 10 µM; actives 2% (n = 360,000); in the data active = inhibition above about 50%
# TROY signal inh – inhibitors of TROY-driven NF-kB signaling, primary screen, Q293 LMP1-TROYcd cells, NF-kB luciferase, uHTS. Q293 LMP1-TROYcd NF-kB luciferase reporter, 4 h. inhibition, % at 10 µM. actives 0.98% (n = 360,000);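 active = compounds whose plate-normalised and pattern-corrected inhibition of the luciferase reporter signal at the single screening dose is 50% or more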
# EBV LMP1 NFkB – EBV LMP1-driven NF-kappaB luciferase reporter inhibitors, primary screen, cell-based, luminescence, single point; inhibition, % at 12.5 µM; actives 0.69% (n = 350,000); LMP1-induced NF-kappaB luciferase reporter cells; in the data active = inhibition above about 41%;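 also: 0% = neutral control wells and 100% = reference inhibitor control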
# aDG glyco act – activators of alpha-DG glycosylation, primary screen, uHTS, Pro5-aDG cells, AlphaScreen. activation, % at 10 µM. actives 0.22% (n = 360,000). alpha-DG glycosylation AlphaScreen (IIH6); 0% Pro5, 100% B10-LARGE cell signal;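 active = activation of at least 8% versus controls, or a plate z-score of at least 8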;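 also: Pro5 are CHO cells carrying HIG-tagged alpha-DG that lacks glycosylation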
# LGR2 inh – inhibitors of bursicon-induced LGR2 CRE-luciferase signal, primary screen, cell-based, HEK293, CRE-luciferase reporter, bursicon stimulation. bursicon-stimulated, 4 h. inhibition, % at 9.99 µM. actives 0.35% (n = 380,000);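 active = drop in luminescence signal, shown as inhibition above about 50% in the replicate tests, limit read from the data, passing the limit was not always enough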;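 also: agonist challenge used bursicon conditioned medium at about half maximal strength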
# * = called active by the depositor; x = no result shown; ! = a repeat was not active. Sampled rows, rich in hits. Any-hit rate of the full collection: about 2.6%.
SMILES,HSP90 inh,TWEAK-Fn14 inh,TROY signal inh,EBV LMP1 NFkB,aDG glyco act,LGR2 inh
O=C(Nc1ccccc1)N1C[C@H]2[C@@H](c3ccccc31)[C@H](CO)N2C(=O)c1cccnc1,x,x,x,x,x,-15.5
O=C(NCCCN1CCOCC1)[C@H]1[C@H](CO)[C@H]2Cn3c(cccc3=O)[C@@H]1N2C(=O)C1CCCCC1,x,x,x,x,x,-11.8
CCCC#Cc1ccc2c(c1)O[C@H](CN(C)Cc1cccnc1)[C@@H](C)CN([C@H](C)CO)S2(=O)=O,x,x,x,x,x,-12.8
C[C@@H](NC(=O)C[C@@H]1C=C[C@@H](NC(=O)CN2CCOCC2)[C@@H](CO)O1)c1ccccc1,x,x,x,x,x,-21.3
CCC(=O)Nc1ccccc1-c1nnn(CC(=O)N2c3ccccc3CC2C)n1 (configuration not stated),-0.2,0.4,5.1,2.7,0.2,18.9
CCOC(=O)C1=C(C)NC(C)=C(C(=O)OCC)C1c1cn(-c2ccccc2)nc1-c1ccco1,-0.1,-29.2,-32.6,75.9*,-0.2,x
CO[C@H]1CN(C)C(=O)c2cc(NC(=O)C3CC3)ccc2OC[C@@H](C)N(C(C)=O)C[C@H]1C,x,x,x,x,x,-4.7
CCSc1ncc(Cl)c(C(=O)Nc2ccc(S(N)(=O)=O)cc2)n1,0.9,2.7,19.3,0.0,0.1,-0.5
Cc1cn([C@@H](CCCCNC(=O)OC(C)(C)C)C(=O)NCCCCCCCCCCC(=O)N2CCN(C(=O)OC(C)(C)C)CC2)nn1,x,87.7*,70.4*,7.9,3.7,x
CCOC(=O)c1nn(-c2c(C)n(C)n(-c3ccccc3)c2=O)cc1O,0.9,61.5*,x,4.2,4.4,x
CCOc1cc(CNc2ccc(N3CCOCC3)cc2)cc(Br)c1OCC,3.6,18.0,24.1,5.5,-0.4,18.0
Cc1cc(C)nc(NC(=O)c2ccc(C)c([N+](=O)[O-])c2)n1,-4.6,-13.6,-8.1,-201.7,0.2,-0.1
CCOC(=O)CNC(=O)CSc1ccc2nnc(-c3ccc(F)cc3)n2n1,2.9,-3.2,-9.3,-0.1,0.0,9.6
CCCCCN1C=CC(=C2C(=O)c3ccccc3C2=O)C=C1,79.6*,77.4*,78.3*,76.2*,0.8,104.1*
CCCNC(=O)c1nnsc1S(=O)c1ccc(Cl)cc1 (configuration not stated),3.1,71.7*,59.0*,1.9,-0.5,102.8*
Cc1cc(N(C)C)ccc1N=Nc1ccc(N)cc1,x,28.3,-56.0,-13.3,-0.2,-63.2
COc1cccc(-n2nc(C(N)=O)c(O)cc2=O)c1,0.7,8.0,12.3,10.2,0.3,-15.1
O=C(Nc1ccc(N2CCCC2)c(Cl)c1)c1cccnc1,3.4,82.8*,x,-10.0,0.0,x
CC(C)OC(=O)CNc1n[nH]c(=S)[nH]c1=O,16.8*,-2.6,9.2,-6.6,0.2,-5.4
CCOC(=O)c1ccc(N/C=C\C(=O)c2cccc(OC)c2)cc1,2.7,-15.3,9.5,-23.2,-0.2,-30.9
CCOc1ccc2nc(N3CCC(C(=O)N4CCN(c5ccccn5)CC4)CC3)sc2c1,3.7,50.8*,24.8,18.2,0.5,x
CC(C)CCn1cnc2c(sc3nc4c(cc32)CSC(C)(C)C4)c1=O,7.9,68.2*,66.9*,-9.1,0.6,13.4
N#Cc1cccc(-c2ccc(C3[C@@H]4CN(C(=O)C5CC5)C[C@H]3N4)cc2)c1 (some centres not stated),x,x,x,x,x,89.1*!
O=C(Nc1nc(-c2ccc(S(=O)(=O)N3CCCCCC3)cc2)cs1)c1ccccc1,-3.0,69.7*,45.3,26.6,0.0,x
O=C(NCc1cccc(Cl)c1)c1ccc(-c2cccnc2)c2ccoc12,x,-12.9,-50.3,x,1.3,x
SMILES,HSP90 inh,TWEAK-Fn14 inh,TROY signal inh,EBV LMP1 NFkB,aDG glyco act,LGR2 inh
CC(=O)OCC(=O)Nc1ccc(Cl)cc1Cl,3.0,54.2*,x,35.4,0.6,10.6
O=C(Nc1cccc(-c2nnc(-c3ccccc3)o2)c1)c1ccc(Br)o1,5.7,40.2,58.4*,-4.0,0.2,-1.7
Cc1ccc(C(=O)c2no[n+]([O-])c2C(=O)c2ccc(C)cc2)cc1,2.3,53.4*,-8.8,1.2,-0.2,-13.8
O=C(N/N=C/c1ccc[nH]1)c1ccc(COc2cccc3cccnc23)cc1,0.1,84.5*,48.5,47.3*,0.1,22.3
CO[C@H]1CC[C@@H]2CCOc3ccc(C#N)cc3C(=O)N(C)C[C@H](OC)[C@@H](C)C(=O)N(C)C[C@@H]1O2,x,x,x,x,x,9.4
C#CCN(C[C@@H]1[C@@H](OC(=O)NC2CCCC2)[C@@H](OC(=O)NC2CCCC2)Cn2c(=O)ccc(=O)n21)S(=O)(=O)c1ccc(C)cc1,x,72.0*,33.1,9.2,-0.4,66.0*
C/C=C/c1ccc([C@@H]2[C@@H](CO)N(C(C)=O)[C@@H]2CN(C)S(C)(=O)=O)cc1,x,x,x,x,x,-11.1
CCON1C(=O)C2(CCCCC2)C(=O)C12C=CCCC2 (configuration not stated),x,8.9,-3.6,85.5*,0.0,27.7
O=C(N/C(=C/c1ccc(Br)cc1)C(=O)N1CCOCC1)c1ccc(Br)o1,-2.0,-13.9,-2.3,60.6*,-0.1,-10.3
CCOc1ccc(C(=O)Nc2cc(NC(=O)c3ccc(OCC)c(Cl)c3)cc(C(=O)O)c2)cc1Cl,-1.6,-23.3,43.1,-3.7,0.3,8.9
CCn1c(=O)c2cc(C(=O)NCc3cccs3)sc2c2ccccc21,2.1,-7.0,-0.3,51.6*,-0.2,0.7
CN(C)S(=O)(=O)c1ccc(C(=O)Nc2nc(-c3cccs3)cs2)cc1,4.8,55.9*,54.7*,-2.9,0.0,-15.7
Cc1noc(C)c1NC(=O)N(C)C[C@@H]1Oc2c(NC(=O)Nc3cccc4ccccc34)cccc2C(=O)N([C@@H](C)CO)C[C@@H]1C,x,x,x,x,x,3.4
COc1ccc(C(C#N)=C2C=C(Cl)C(=NO)C=C2Cl)cc1,x,75.0*,41.5,5.0,0.4,-4.0
COc1ccc(C(=O)SC2=NCCS2)cc1OC,-2.0,11.7,8.8,1.3,-0.3,x
COC(=O)C(=C/C(C)=C/c1cccnc1)C(=O)OC,0.6,64.5*,42.1,14.9,1.1,27.9
